Most compounds without a hit are left out; they make up all but 4.7% or so of the library.
TRHR PAM – allosteric enhancers of human TRH receptor | enhancement, % at 2 µM | P34981 | 360,000 tested, 0.66% active | TRHR cells, fluo-8 calcium fluorescence, EC20 TRH enhancement; in the data active = enhancement above about 30%; note: 0% is about no effect
Target sequence (P34981 whole entry, looked up): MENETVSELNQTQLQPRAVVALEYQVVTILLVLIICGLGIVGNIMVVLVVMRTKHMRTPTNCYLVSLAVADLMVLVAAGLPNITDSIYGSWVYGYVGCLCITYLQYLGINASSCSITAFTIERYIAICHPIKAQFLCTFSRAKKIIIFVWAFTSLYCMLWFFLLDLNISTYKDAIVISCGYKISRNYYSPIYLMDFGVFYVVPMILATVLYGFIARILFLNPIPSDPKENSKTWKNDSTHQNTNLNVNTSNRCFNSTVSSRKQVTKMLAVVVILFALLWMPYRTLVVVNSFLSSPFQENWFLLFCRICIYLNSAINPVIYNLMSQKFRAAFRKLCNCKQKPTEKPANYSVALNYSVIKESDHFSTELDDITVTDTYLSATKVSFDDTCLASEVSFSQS
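TRHR-expressing cells loaded with fluo-8 calcium dye were read kinetically (ex 480/em 530) during compound addition, then stimulated with an EC20 of TRH (10 nM final). Enhancement of the Gq-mediated intracellular calcium response was scored.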
TRHR agonist – agonists of human TRH receptor. TRHR cells, calcium flux fluo-8, FDSS agonist mode. AID 493084. activation, % at 2 µM. P34981. 360,000 tested, 0.18% active; note: 0% is about no effect
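In this calcium-flux screen, cells bearing human TRHR are dye-loaded with fluo-8, baselined for 10 cycles, then exposed to library compounds; positive kinetic calcium responses during the agonist phase mark hits, with TRH as control.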
D1 PAM – enhances dopamine response at the human D1 receptor; P21728; potentiation, % at 10 µM; AID 504651; 360,000 tested, 0.036% active; HEK293 TREx D1 cells, calcium flux, dopamine EC20 potentiation; in the data active = potentiation above about 30%; note: 0% is about no effect
D1 ag – human D1 receptor agonism. P21728. HEK293 T-REx D1 cells, calcium flux, agonist mode. activation, % at 2 µM. 360,000 tested, 1% active; note: 0% is about no effect
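Tetracycline-induced HEK293 TREx D1 cells, force-coupled to calcium signalling, were dye-loaded with a no-wash calcium kit. Compound was pin-added after a 10 s baseline. Fluorescence was read kinetically at 1 cycle/s for 180 s, with calcium rises flagged as agonism.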
D1 antag – human D1 dopamine receptor antagonism; HEK293 TREx D1 cells, calcium flux, dopamine EC80; hits give low values; activity change, negative = inhibition, % at 10 µM; 360,000 tested, 3.2% active; in the data active = activity change below about -30%; note: % is set by controls: 0 for no effect and ±100 for the full control effect
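Using tetracycline-induced force-coupled D1 Hek293 cells and a calcium dye, signals were followed for 180 s after compound, then for 180 s after EC80 dopamine, to detect inhibitors.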
* marks the source's active call; other numbers are inactive results; nt = not tested or not shown. Cut-off read from the data, not from the text of the source, unless noted: active = activation above about 30%; inactive = the rest.

SMILES	TRHR PAM	TRHR agonist	D1 PAM	D1 ag	D1 antag
CCC(C)NC(=O)c1cc(Sc2cccc(Cl)c2)nc2ccccc12 (centres undefined)	13	0	-2	19	-61*
CCc1cc2c(=O)c(-c3nc4ccccc4n3C)coc2c(CN2CCCCC2C)c1O (centres undefined)	-3	0	-7	-1	-11
O=C(COC(=O)c1cc[n+]([O-])cc1)Nc1ccc(Br)cc1	5	0	7	1	9
O=C(COC(=O)c1ccc(Br)cc1)Nc1cccnc1Cl	2	0	3	1	-6
CC1(C)CC(NCCN2CCN(C3=CC(=C(C#N)C#N)CC(C)(C)C3)CC2)=CC(=C(C#N)C#N)C1	2	0	-5	0	2
Cc1cc(C)c(S(=O)(=O)N2CCN(C(=O)C3COc4ccccc4O3)CC2)c(C)c1 (centres undefined)	36*	0	0	2	-4
CN(c1ccccc1)S(=O)(=O)c1ccc(Cl)c(C(=O)NCc2ccccc2CN2CCCC2)c1	-7	-2	-2	0	8
O=C(NC1=NCCS1)c1cc(-c2ccccc2)nn1-c1ccccc1	1	0	0	4	-47*
O=C(CSc1ccc(-c2ccc(Cl)cc2)nn1)Nc1ccc2c(c1)OCCO2	8	0	-7	1	-31*
O=C(Cn1cnc2c(cnn2-c2ccccc2)c1=O)N1CCOCC1	7	0	4	3	-9
COc1ccc(/C=C2\SC(=S)N(c3cccnc3)C2=O)cc1	-12	0	3	5	8
Cc1ccc(-n2ncc(C(=O)NCCc3ccccc3)c2C2CCN(C(=O)OC(C)(C)C)CC2)c(C)c1	-19	0	-4	4	-5
CCCN(CCC)c1ccc(/C=C/c2ccc3cc(OCC)ccc3n2)cc1	-4	35*	-3	33*	-19
O=C(NCCc1ccccc1)/C(=C\c1cccc([N+](=O)[O-])c1)NC(=O)c1ccco1	0	-1	-4	4	-34*
COc1ccccc1-c1cc2nc(C)c(CCC(=O)NCc3ccco3)c(C)n2n1	-2	-1	-10	2	4
CCOc1ccccc1NC(=O)CSc1nccn1-c1cccc(C)c1	-4	0	-6	5	-12
O=c1[nH]c(/C=C/c2ccc(Br)cc2)nc2ccccc12	-1	1	-5	5	-5
C=CCC(C(=O)NC(C)c1ccccc1)C(=O)NC(C)c1ccccc1 (centres undefined)	12	-2	7	32*	-18
CCOc1ccc(N(C)c2ccc(/C=C3/SC(=S)NC3=O)cc2)cc1	-1	23	-5	133*	-12
Cc1nc2cc(-c3cccc(F)c3)nn2c(C)c1CCC(=O)NC(C)CCc1ccco1 (centres undefined)	4	0	nt	5	-35*
C1CCC(C(CC2CCCCN2)C2CCCCC2)CC1 (centres undefined)	26	2	13	136*	67
Fc1cccc(CNCc2ccc3c(c2)OCO3)c1	13	0	2	2	6
Cc1cc(C(F)F)n2ncc(C(=O)NCc3ccccc3C(F)(F)F)c2n1	-14	0	9	6	15
O=C(O)CCC(=O)N1CCN(c2nc(-c3ccccc3Cl)c3cc(Br)ccc3n2)CC1	9	0	2	66*	-5
Clc1ccc(-c2cnc(Oc3ccccc3)nc2)cc1	-7	0	-4	1	-3
SMILES	TRHR PAM	TRHR agonist	D1 PAM	D1 ag	D1 antag
O=C(CN1C(=O)C2C3C=CC(C3)C2C1=O)NCc1ccco1 (centres undefined)	9	0	31*	1	22
COC(CNC(=O)c1ccc(N2CCc3ccccc32)c([N+](=O)[O-])c1)OC	-3	1	-5	10	-31*
Nc1c(C(=O)c2ccccc2)sc2nsc(SCCN3CCCC3)c12	-8	54*	-4	167*	-34*
CCC(C(=O)OC(C)C)c1ccc2ccccc2c1 (centres undefined)	-5	-1	-1	-3	nt
O=C(NNC(=O)c1cc(-c2ccncc2)nc2ccccc12)c1cccc(Cl)c1	4	0	-4	3	-41*
CCc1cccc(CC)c1NC(=O)CO/N=C(\N)CC(=O)NC1CCCCC1	-6	0	-1	3	1
CCOc1ccc(N(CC)S(=O)(=O)N2CCCC(C(=O)Nc3ccc(OC)c(OC)c3)C2)cc1 (centres undefined)	13	-2	-3	4	-12
CCOc1ccccc1CNCCOC	-1	0	-8	2	0
CN(C)S(=O)(=O)c1cccc(C(=O)Nc2cc(Cl)ccc2O)c1	-3	0	-2	10	-10
Cc1ccc(C)c(S(=O)(=O)c2nnn3c2nc(NC2CCCC2)c2sccc23)c1	-8	0	-5	2	-24
c1ccc(-c2c(-c3ccccc3)n(Cc3ccco3)c3ncnc(NCCCn4ccnc4)c23)cc1	8	-1	7	52*	1
CCCCCn1c(-c2ccc(OC)c(OC)c2)nc2ccccc21	5	-1	-3	57*	-47*
CCOc1ccccc1N1CC(c2nc3ccccc3n2CCCCOc2ccccc2)CC1=O (centres undefined)	-7	1	1	31*	-15
CC(=O)c1cc(C#N)c(N2CCCC2)nc1C	-3	0	3	7	-36*
Cc1cccc(C)c1Nc1nc2ccccc2nc1NS(=O)(=O)c1ccccc1	3	1	1	6	-3
CCOC(=O)Cc1csc(NC(=O)c2ccc(Br)s2)n1	-5	0	-7	6	-36*
O=C(/C=C/c1ccc2c(c1)OCO2)c1ccco1	-4	0	-6	0	-1
O=C(COC(=O)c1c2c(nc3ccccc13)/C(=C/c1ccco1)CC2)NC1CCCC1	4	0	-8	2	-49*
CC(C)N1CCN(S(=O)(=O)c2ccc3ccccc3c2)CC1	5	-1	-1	2	-92*
O=C(NCc1ccccc1Cl)c1ccc2oc(=O)n(Cc3ccccc3)c2c1	4	1	1	9	-33*
Cc1ccc(OCC(=O)N(Cc2ccccc2)C(C)C)c([N+](=O)[O-])n1	0	-1	-2	1	2
CCN(CC)C(=O)c1sc2c(c1C)c(=O)n(-c1ccc(C)c(C)c1)c(=O)n2Cc1cccc(Cl)c1	0	1	-3	6	-5
CC1CN(C)C(C)C/C1=N\Oc1ccc([N+](=O)[O-])cc1 (centres undefined)	-9	3	-7	4	-31*
CCN(CC)c1ccc2c(O)cc(=O)oc2c1	0	0	-2	1	-8
C/C=C/C(=O)Nc1cccc(C2=NOC3(C2)C[C@@H](C(N)=O)N(C(=O)/C(C)=C/C)C3)c1 (some centres undefined)	-1	0	2	2	-31*
COc1ccc(NC(=O)Cc2noc3ccc(C)cc23)cc1Cl	7	0	-5	-1	-31*

Screening data (PubChem BioAssay)
